Experimental findings from PubChem BioAssay (Tox21) are described below.

“And” between values parts separate entries of the source, which are not always exact repeats. Equal values may be shown once. A structure can be active in one record and inactive in another. The source made the active and inactive calls. Unless noted, calls follow the shape of the dose curve; as a rule, active = well fitted curve in the direction sought with a large enough effect in the repeat runs; inconclusive = weak or mixed curves; inactive = no such curve, though single readings can be large; an effect the other way counts as inactive or inconclusive.

A short description of experiment [1]: qHTS assay to identify small molecule antagonists of the glucocorticoid receptor (GR) signaling pathway - cell viability counter screen (AID 720693). Also: nearly all actives have a fitted effect of over 55% in size. Also: potency is read from the fitted curve at half-maximal effect. As to conditions: GR-bla HeLa viability, CellTiter-Glo luminescence, 18 h, with 5 nM dexamethasone present; series mostly up to 58.5 µM.
A short description of experiment [2]: qHTS assay for identifying genotoxic compounds that show differential cytotoxicity against isogenic chicken DT40 cell lines with known DNA damage response pathways - wild type cell line (AID 743012). Also: nearly all actives have a fitted effect of over 60% in size. Also: potency is read from the fitted curve at half-maximal effect. As to conditions: DT40 wild type chicken cells viability, CellTiter-Glo, 40 h; series mostly up to 68.4 µM. Put shortly:
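Quantitative HTS on parental DT40 cells: 40 h compound treatment at 37 C/5% CO2, with viability then determined by CellTiter-Glo luminescence. Values serve as the DNA repair-proficient reference for differential cytotoxicity.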

A short description of experiment [3]: qHTS assay for identifying genotoxic compounds that show differential cytotoxicity against isogenic chicken DT40 cell lines with known DNA damage response pathways - Rev3 mutant cell line (AID 743014). Also: nearly all actives have a fitted effect of over 55% in size. Also: potency is read from the fitted curve at half-maximal effect. As to conditions: chicken DT40 Rev3-/- viability, CellTiter-Glo, 40 h; series mostly up to 68.4 µM.
The nature of experiment [4]: qHTS assay for identifying genotoxic compounds that show differential cytotoxicity against isogenic chicken DT40 cell lines with known DNA damage response pathways - Rad54/Ku70 mutant cell line (AID 743015). Also: nearly all actives have a fitted effect of over 60% in size. Also: potency is read from the fitted curve at half-maximal effect. As to conditions: DT40 Rad54/Ku70 mutant viability, CellTiter-Glo, 40 h; series mostly up to 66.8 µM.
Experiment [5] in a line: qHTS assay to identify small molecule antagonists of the androgen receptor (AR) signaling pathway - cell viability counter screen (AID 743033; also: nearly all actives have a fitted effect of over 45% in size; also: potency is read from the fitted curve at half-maximal effect). As to conditions: AR-bla HEK293 viability, CellTiter-Glo luminescence, 16 h; series mostly up to 58.5 µM.
The nature of experiment [6]: qHTS assay to identify small molecule antagonists of the androgen receptor (AR) signaling pathway using the MDA cell line - cell viability counter screen (AID 743041; also: nearly all actives have a fitted effect of over 45% in size; also: potency is read from the fitted curve at half-maximal effect). As to conditions: MDA-kb2 viability, CellTiter-Fluor, 16 h, cells co-treated with R1881 androgen agonist; series mostly up to 70.3 µM. Put shortly: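 Same-well cytotoxicity was assessed by CellTiter-Fluor in MDA-kb2 AR-luc cells after 16 h of compound treatment under R1881 agonism.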

Experiment [7] in a line: qHTS assay to identify small molecule antagonists of the thyroid receptor (TR) signaling pathway (AID 743065). Also: nearly all actives have a fitted effect of over 55% in size. Also: potency is read from the fitted curve at half-maximal effect. As to conditions: GH3.TRE-Luc, T3-stimulated luciferase inhibition, 23.5 h; series mostly up to 70.3 µM. Put shortly: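 GH3.TRE-Luc rat pituitary cells (two TREs driving luciferase) were dosed with compound, then stimulated with 1 nM T3 (final) for 23.5 h at 37 C. ONE-Glo luminescence was the read-out, with CellTiter-Fluor fluorescence as the cytotoxicity counter-screen.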

Experiment [8] concerns the target Estrogen receptor (Homo sapiens) (UniProt P03372). The experiment in a line: qHTS assay to identify small molecule antagonists of the estrogen receptor alpha (ER-alpha) signaling pathway (AID 743069; active = well fitted curve in the direction sought with a large enough effect in the signal ratio in the repeat runs, not every such curve was filed as active; inconclusive = weak or mixed curves, or effect the other way; inactive = no such curve, though single readings can be large or run the other way; the % refers to the signal ratio; also: potency is read from the fitted curve at half-maximal effect). As to conditions: HEK293 ER-alpha-UAS-bla, beta-lactamase ratio, antagonist mode; series mostly up to 69.4 µM. Put shortly: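 Reporter cells (ER-alpha-bla, HEK293 background) are conditioned overnight in stripped-serum medium (2% charcoal-stripped FBS). Compound and 17beta-estradiol exposure runs 18 hr at 37C, 5% CO2.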

Experiment [9] can be described thus: qHTS assay to identify small molecule antagonists of the estrogen receptor alpha (ER-alpha) signaling pathway - cell viability counter screen (AID 743074; calls by dose curve; also: nearly all actives have a fitted effect of over 45% in size; also: potency is read from the fitted curve at half-maximal effect). As to conditions: ERalpha-bla HEK293 viability, CellTiter-Glo luminescence, 18 h; series mostly up to 69.4 µM.
Experiment [10] can be described thus: qHTS assay to identify small molecule antagonists of the estrogen receptor alpha (ER-alpha) signaling pathway using the BG1 cell line (AID 743080; calls by dose curve;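 also: BG1 cells stimulated with 17beta-estradiol alongside compound; nearly all actives have a fitted effect of over 25% in size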; also: potency is read from the fitted curve at half-maximal effect). As to conditions: BG1Luc4E2 ERE-luciferase antagonist mode, luminescence; series mostly up to 70.3 µM. Put shortly:
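Luminescence from a 4×ERE-luciferase reporter in BG1-Luc-4E2 cells served as read-out. Cells, pre-cultured 5 days in stripped-serum phenol-red-free medium, were exposed to compound with 17beta-estradiol co-stimulation for 21.5 h at 37 C.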

The target of experiment [11] is Aromatase (Homo sapiens) (UniProt P11511). The experiment in a line: qHTS assay to identify aromatase inhibitors (AID 743083). Also: nearly all actives have a fitted effect of over 55% in size. Also: potency is read from the fitted curve at half-maximal effect. As to conditions: MCF-7 aro ERE, testosterone-driven ERE luciferase, 24 h; series mostly up to 70.3 µM.
Sequence of Aromatase (Homo sapiens) (P11511 whole entry, looked up): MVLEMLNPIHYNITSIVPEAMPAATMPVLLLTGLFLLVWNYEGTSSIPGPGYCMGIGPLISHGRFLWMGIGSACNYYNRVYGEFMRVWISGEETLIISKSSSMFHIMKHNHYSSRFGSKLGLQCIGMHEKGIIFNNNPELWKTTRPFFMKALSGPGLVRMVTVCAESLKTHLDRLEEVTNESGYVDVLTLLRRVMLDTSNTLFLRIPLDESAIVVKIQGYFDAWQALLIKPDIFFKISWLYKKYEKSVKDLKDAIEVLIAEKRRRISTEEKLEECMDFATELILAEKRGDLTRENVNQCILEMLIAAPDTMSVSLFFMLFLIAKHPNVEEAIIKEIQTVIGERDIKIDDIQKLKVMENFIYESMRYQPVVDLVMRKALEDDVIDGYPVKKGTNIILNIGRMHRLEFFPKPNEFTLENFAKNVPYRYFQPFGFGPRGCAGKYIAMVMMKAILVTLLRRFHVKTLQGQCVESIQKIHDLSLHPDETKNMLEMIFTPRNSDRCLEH
The nature of experiment [12]: qHTS assay to identify small molecule antagonists of the thyroid receptor (TR) signaling pathway - cell viability counter screen (AID 743064). Also: nearly all actives have a fitted effect of over 50% in size. Also: potency is read from the fitted curve at half-maximal effect. As to conditions: GH3.TRE-Luc viability, CellTiter-Fluor, 24 h; series mostly up to 70.3 µM. The method, boiled down:
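Plate GH3.TRE-Luc cells; incubate 4 h at 37 °C; add compound, then T3 to 1 nM final; incubate 23.5 h; add CellTiter-Fluor; incubate 30 min at 37 °C, 5% CO2; read fluorescence.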

Experiment [13] deals with thyroid hormone receptor (rat, GH3 cells). The experiment in a line: qHTS assay to identify small molecule agonists of the thyroid receptor (TR) signaling pathway (AID 743066; calls by dose curve). As to conditions: GH3.TRE-Luc cells, TR agonist luciferase, 24 h; series mostly up to 83.9 µM.
Experiment [14] is described as follows: qHTS assay to identify small molecule antagonists of the estrogen receptor alpha (ER-alpha) signaling pathway using the BG1 cell line - cell viability counter screen (AID 743081).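 Also: compound given together with 17beta-estradiol as the ER stimulus; nearly all actives have a fitted effect of over 45% in size.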 Also: potency is read from the fitted curve at half-maximal effect. As to conditions: BG1Luc4E2 viability, CellTiter-Fluor, 22 h; series mostly up to 70.3 µM.
Experiment [15] addresses Estrogen receptor (Homo sapiens) (UniProt P03372). Briefly: qHTS assay to identify small molecule agonists of the estrogen receptor alpha (ER-alpha) signaling pathway (AID 743075; calls by dose curve; also: potency is read from the fitted curve at half-maximal effect). As to conditions: HEK293 ER-alpha-UAS-bla, beta-lactamase FRET ratio, 18 h; series mostly up to 70.1 µM.
Experiment [16] has the same target. The experiment in a line: qHTS assay to identify small molecule agonists of the estrogen receptor alpha (ER-alpha) signaling pathway using the BG1 cell line (AID 743079). Also: nearly all actives have a fitted effect of over 20% in size. Also: potency is read from the fitted curve at half-maximal effect. As to conditions: BG1Luc4E2 cells, ERE-luciferase agonist, 22 h; series mostly up to 70.3 µM.
% is scaled to controls: 0 for no effect and ±100 for the full control effect.

Sequence of Estrogen receptor (Homo sapiens) (P03372 whole entry, looked up): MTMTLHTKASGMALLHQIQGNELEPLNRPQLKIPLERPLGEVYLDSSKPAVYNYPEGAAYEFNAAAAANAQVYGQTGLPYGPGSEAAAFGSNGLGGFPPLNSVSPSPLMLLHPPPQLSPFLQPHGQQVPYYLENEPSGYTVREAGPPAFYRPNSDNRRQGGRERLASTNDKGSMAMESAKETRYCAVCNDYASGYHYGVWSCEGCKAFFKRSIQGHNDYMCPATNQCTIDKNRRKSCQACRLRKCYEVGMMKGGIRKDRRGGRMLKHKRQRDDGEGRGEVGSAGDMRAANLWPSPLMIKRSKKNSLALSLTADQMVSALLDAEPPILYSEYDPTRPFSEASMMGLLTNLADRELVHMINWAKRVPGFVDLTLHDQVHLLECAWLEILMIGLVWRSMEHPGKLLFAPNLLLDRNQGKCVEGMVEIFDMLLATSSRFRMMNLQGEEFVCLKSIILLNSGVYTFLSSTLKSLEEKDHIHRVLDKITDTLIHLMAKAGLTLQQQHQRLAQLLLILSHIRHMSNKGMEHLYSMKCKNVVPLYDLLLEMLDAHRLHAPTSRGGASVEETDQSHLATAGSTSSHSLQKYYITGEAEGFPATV

For the compound `CC1(c2ccc(Oc3ccccc3)cc2)OC(=O)N(Nc2ccccc2)C1=O` (centres undefined), the Potency in [1] is 22 µM (active); in [2], 1.09 µM (active); in experiment [3] it was 0.869 µM (active); in [4] it was 0.774 µM (active); in experiment [5] it was 24.7 µM (active); in experiment [6], 27.5 µM (active). The Potency in experiment [7] is 1.94 µM (active); in experiment [8], 17.5 µM [inconclusive] (active); in [10] it was 21.8 µM (active); in [11] it was 61.5 µM (active). Moreover, the Potency entry in experiment [9] is “inactive”.

Take `CN(C)CCc1c[nH]c2cccc(O)c12`: the Potency entry in [1], in experiment [5], in experiment [6], in experiment [12] and in experiment [9] was “inactive” each time. The values for the Potency in [2], in experiment [3] and in [4] were 30.3 µM (active), 60.5 µM (active) and 42.8 µM (active), respectively. In addition, the outcome in experiment [13] was inactive.

For the compound `CCCCCCCCCCCCCC[P+](CCCCCC)(CCCCCC)CCCCCC` (tested in a mixture with another compound), the Potency in experiment [1] is 2.75 µM (active); in experiment [2], 3.44 µM (active); in experiment [3] it was 3.86 µM (active); in [4] it was 3.06 µM (active); in [5], 1.95 µM (active); in [12] it was 2.43 µM (active). The Potency in experiment [7] is 1.54 µM (active); in [8] it was 0.246 µM [inconclusive] (active); in experiment [9] it was 7.76 µM (active); in experiment [10], 2.73 µM (active); in experiment [14], 9.69 µM (active); in [11], 3.06 µM (active).

With `CC1CCC(C(C)C)C(OC(=O)c2ccccc2N)C1` (centres undefined), the Potency result in [1], in [3], in experiment [5], in experiment [6], in [9] and in experiment [10] was “inactive” each time. The Potency result in experiment [14] was “inactive”. For the same compound, the Potency in [2] was 23.7 µM (active) and inactive; in experiment [4], 26.6 µM (active); in experiment [15], 7.56 µM [inconclusive] (active) and 6.82 µM [inconclusive] (active); in [16], 3.35 µM (active) and 2.69 µM (active); in experiment [11], “inactive and 60.3 µM (active)”. Also, in experiment [13], the compound was called inactive.

For `CCCCCCCCCCCCCCCC[n+]1ccccc1`, the Potency in [1] is 25.7 µM (active) and 30.9 µM (active) and 34.2 µM (active); in [2] it was 427 nM (active) [middle of 4 runs]; in [3] it was 380 nM (active) [middle of 4 runs]; in experiment [4], 386 nM (active) [middle of 4 runs]; in [5], 19.2 µM (active) [middle of 4 runs]; in [6] it was 27.3 µM (active) [middle of 4 runs]. In addition, the Potency in experiment [12] was 16.8 µM (active) [middle of 4 runs]; in [9], 22.9 µM (active) and 24.5 µM (active) and 43 µM (active); in [10] it was 21.1 µM (active) and 18 µM (active) and 15.4 µM (active); in experiment [11], 7.7 µM (active) [middle of 4 runs]. In addition, in [15], the Potency entry was “inactive”.

On to `CC(C)CC(C)(c1ccc(O)cc1)c1ccc(O)cc1`, for which the Potency in experiment [1] is 49 µM (active); in experiment [3], 27.4 µM (active) and 38.6 µM (active); in experiment [4], 54.6 µM (active); in experiment [5] it was 55.1 µM (active); in experiment [12], 54.6 µM (active) and 54.5 µM (active); in [7], 27.4 µM (active) and 38.6 µM (active). The Potency in [9] is 55.1 µM (active); in experiment [11], 48.7 µM (active). For the same compound, the Potency entry in experiment [2] and in experiment [14] was “inactive” in each case. The compound was classed as inactive in [13].

For the compound `BrC(Br)Br`, the Potency result in experiment [1], in experiment [2], in experiment [3], in [4], in [5] and in [6] was “inactive” throughout. Moreover, the Potency result in [12], in experiment [7], in [9], in [14] and in [11] was “inactive” each time. Further, the compound was called inactive in experiment [13].

On to `S=C(SSC(=S)N1CCCCC1)N1CCCCC1`, for which the Potency result in experiment [1] and in experiment [9] was “inactive” in each case. Moreover, the Potency in [2] was 0.531 µM (active); in experiment [3], 0.531 µM (active); in [4] it was 0.596 µM (active); in experiment [5], 6.01 µM (active); in experiment [6], 1.06 µM (active); in [12], 0.211 µM (active). The Potency in experiment [7] is 0.237 µM (active); in experiment [11], 1.06 µM (active).

On to `CC(C)OC(=S)S`, for which the Potency result in [1], in experiment [6], in [12], in experiment [8], in experiment [9] and in [15] was “inactive” each time. Moreover, the Potency entry in experiment [10] and in [14] was “inactive” throughout. For the same compound, the Potency in experiment [2] was 24.3 µM (active); in experiment [3], 27.3 µM (active); in experiment [4], 24.3 µM (active); in [5], 17.4 µM (active). Besides, the result in experiment [13] was inactive.

Take `COc1cc(N)c(Cl)cc1C(=O)NC1CN2CCC1CC2` (centres undefined): the Potency entry in [1], in experiment [2], in experiment [3], in experiment [4], in experiment [5] and in [12] was “inactive” each time. Further, the Potency entry in [9], in [14] and in [11] was “inactive” in each case. The result in [13] was inactive.

Regarding `N#C/C=C/C#N`, the Potency entry in [1], in experiment [2], in experiment [3], in experiment [4], in experiment [5] and in experiment [8] was “inactive” throughout. Besides, the Potency entry in [9], in [16] and in [14] was “inactive” each time. Besides, the Potency is 64 µM (active) in experiment [12], 32.1 µM (active) in experiment [7], 45.7 µM [inconclusive] (active) in [15] and 28.6 µM (active) in experiment [11]. Further, the compound was called inactive in [13].

Take `C[C@H]1CC[C@@H]2[C@@H](C)[C@H]3[C@H](C[C@H]4[C@@H]5CC=C6CC(O[C@@H]7O[C@H](CO)[C@H](O)[C@H](O[C@@H]8O[C@H](CO)[C@@H](O)[C@H](O)[C@H]8O)[C@H]7O[C@H]7O[C@@H](C)[C@H](O)[C@@H](O)[C@H]7O)CC[C@]6(C)[C@H]5CC[C@]34C)N2C1` (some centres undefined): the Potency result in experiment [1], in experiment [3], in experiment [5], in experiment [8], in experiment [16] and in experiment [14] was “inactive” throughout. Also, the Potency in experiment [2] was 26.6 µM (active) and inactive; in experiment [4] it was 26.6 µM (active) and inactive; in experiment [12] it was 18.8 µM (active) and inactive; in experiment [9], 16.9 µM (active) and inactive; in [10] it was 17.8 µM (active); in experiment [11], 25.1 µM (active). For the same compound, in experiment [13], the call was inactive.
